Data on 21 compounds can be found in PubChem BioAssay (NCATS).

Assay [1] addresses Muscarinic acetylcholine receptor M1 (Rattus norvegicus) (UniProt P08482). The assay is described as follows: qHTS Assay for Antagonists of Acetylcholine Muscarinic M1 Receptor: Measurement of IP-One Response (AID 944). Note: nearly all actives have a fitted effect of over 75% in size. Note: potency is the fitted concentration of half-maximal effect. The gist of the method:
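CHO cells stably expressing rat M1, pretreated 10 min with compound, then stimulated 30 min with carbachol at EC80 (200 nM) in LiCl-containing buffer pH 7.4; IP1 accumulation read by HTRF competition (665/620 nm).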

Assay [2] deals with Pyruvate kinase (Leishmania mexicana) (UniProt Q27686). In words: qHTS Validation Assay for Inhibitors of Leishmania Mexicana Pyruvate Kinase (AID 945). An outline of the steps:
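Eight-point qHTS titrations; enzyme 0.2 nM LmPYK (E451W mutant); substrates 0.5 mM PEP, 0.1 mM ADP; 7 mM MgCl2; 1 h room temperature; PKLight luminescence normalized to neutral control.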
(In general: Quantitative high-throughput screening tests each substance at several concentrations.)

The target in assay [3] is Pyruvate kinase PKM (Homo sapiens) (UniProt P14618). The assay is described as follows: qHTS Assay for Activators of Human Muscle Pyruvate Kinase (AID 954; active = well fitted curve in the direction sought with a large enough effect, not every such curve was filed as active). The gist of the method:
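Human PKM2 activity is measured as ATP generation, detected by luciferase-coupled luminescence. The enzyme (0.1 nM) acts on 0.5 mM PEP and 0.1 mM ADP for 1 h at ambient temperature; data are normalized to uninhibited and full-inhibition wells.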

The structures appear in SMILES notation. Records with an inconclusive call do not appear. Entries that show only a call come without a potency. The source made the active and inactive calls. Unless noted, calls come from the whole dose curve; as a rule, active = well fitted inhibition curve with a large enough effect; inconclusive = small, poorly fitted or top-dose-only effect; inactive = no such curve, though single readings can be large or run the other way.

Chain of Pyruvate kinase (Leishmania mexicana) (Q27686 2-499 E452W): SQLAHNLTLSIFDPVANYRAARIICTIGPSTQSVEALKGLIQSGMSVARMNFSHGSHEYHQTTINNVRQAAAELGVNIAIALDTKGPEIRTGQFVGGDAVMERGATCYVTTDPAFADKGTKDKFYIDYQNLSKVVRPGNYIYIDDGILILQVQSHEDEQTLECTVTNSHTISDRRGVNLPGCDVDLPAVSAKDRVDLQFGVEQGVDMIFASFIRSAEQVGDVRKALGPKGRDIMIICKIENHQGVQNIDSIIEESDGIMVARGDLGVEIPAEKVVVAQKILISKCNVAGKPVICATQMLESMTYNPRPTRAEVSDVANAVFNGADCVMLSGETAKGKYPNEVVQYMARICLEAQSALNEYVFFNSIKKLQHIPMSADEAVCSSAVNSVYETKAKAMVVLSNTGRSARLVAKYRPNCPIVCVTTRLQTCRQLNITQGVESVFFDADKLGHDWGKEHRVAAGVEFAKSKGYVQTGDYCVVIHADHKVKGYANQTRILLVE
Chain of Muscarinic acetylcholine receptor M1 (Rattus norvegicus) (P08482 whole entry, looked up): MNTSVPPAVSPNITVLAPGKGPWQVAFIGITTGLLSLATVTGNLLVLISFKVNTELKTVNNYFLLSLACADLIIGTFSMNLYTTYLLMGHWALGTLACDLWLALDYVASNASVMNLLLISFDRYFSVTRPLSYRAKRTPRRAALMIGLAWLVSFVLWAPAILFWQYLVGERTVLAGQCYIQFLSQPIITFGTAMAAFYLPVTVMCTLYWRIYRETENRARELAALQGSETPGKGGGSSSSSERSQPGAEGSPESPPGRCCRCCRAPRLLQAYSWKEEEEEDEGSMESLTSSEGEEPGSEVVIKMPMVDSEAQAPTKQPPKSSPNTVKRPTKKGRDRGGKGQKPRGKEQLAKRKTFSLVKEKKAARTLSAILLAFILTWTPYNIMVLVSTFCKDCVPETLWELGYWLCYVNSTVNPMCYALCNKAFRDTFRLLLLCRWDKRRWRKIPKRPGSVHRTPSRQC
Chain of Pyruvate kinase PKM (Homo sapiens) (P14618 whole entry, looked up): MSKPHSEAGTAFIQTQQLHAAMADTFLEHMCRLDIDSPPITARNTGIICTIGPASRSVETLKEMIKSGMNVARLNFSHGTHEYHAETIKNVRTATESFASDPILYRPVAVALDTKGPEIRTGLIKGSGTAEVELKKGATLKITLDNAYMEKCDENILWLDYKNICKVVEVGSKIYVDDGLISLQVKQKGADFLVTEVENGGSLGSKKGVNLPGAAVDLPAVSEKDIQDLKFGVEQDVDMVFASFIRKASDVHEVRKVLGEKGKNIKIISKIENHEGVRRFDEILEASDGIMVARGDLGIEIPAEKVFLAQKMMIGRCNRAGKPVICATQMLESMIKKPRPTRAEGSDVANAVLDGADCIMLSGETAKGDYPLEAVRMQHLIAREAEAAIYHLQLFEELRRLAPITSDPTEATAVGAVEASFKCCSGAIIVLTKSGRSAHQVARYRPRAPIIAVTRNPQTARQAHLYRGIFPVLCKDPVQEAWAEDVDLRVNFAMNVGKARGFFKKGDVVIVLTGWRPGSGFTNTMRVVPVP

`NC(N)=NC(=O)Cc1c(Cl)cccc1Cl`: the Potency entry in assay [1] and in assay [2] was “inactive” in each case. Besides, in assay [3], the result was inactive.

As for `COCC(=O)O[C@]1(CCN(C)CCCc2nc3ccccc3[nH]2)CCc2cc(F)ccc2[C@@H]1C(C)C`, the Potency entry in assay [2] is “inactive”.

Take `C[N+](C)(C)CCCCCCCCCC[N+](C)(C)C`: in assay [2], the Potency result is “inactive”. The result in assay [3] was inactive.

`Cc1nc2sccn2c(=O)c1CCN1CCC(=C(c2ccc(F)cc2)c2ccc(F)cc2)CC1`: in assay [1], the Potency is 15.8 µM (active). Also, the Potency result in assay [2] was “inactive”. Also, the outcome in assay [3] was inactive.

Turning to `c1cc(CN2CCCCC2)cc(OCCCNc2nc3ccccc3s2)c1`, the Potency in assay [1] is 14.1 µM (active). The Potency result in assay [2] was “inactive”. In assay [3], the outcome was inactive.

As to `CCc1cccc(N(C)C(N)=Nc2cccc3ccccc23)c1`, the Potency entry in assay [2] was “inactive”. The compound was called inactive in assay [3].

`CN(C)CC/C=C1\c2ccccc2COc2ccccc21`: in assay [2], the Potency entry was “inactive”.

For the compound `C[C@]12C=CC(=O)C=C1CC[C@H]1[C@@H]3C[C@@H](O)[C@](O)(C(=O)CO)[C@@]3(C)C[C@H](O)[C@@]12F`, in assay [2], the Potency entry was “inactive”. Further, the outcome in assay [3] was inactive.

As for `COc1cc2c(cc1OC)-c1cc(=Nc3c(C)cc(C)cc3C)n(C)c(=O)n1CC2`, the Potency entry in assay [2] was “inactive”. Moreover, in assay [3], the call was inactive.

Consider `C[C@]12CCC(=O)C=C1CC[C@@H]1[C@@H]2CC[C@@]2(C)[C@H]1CC[C@]2(O)C(=O)CO`, for which the Potency entry in assay [2] was “inactive”. Also, in assay [3], the outcome was inactive.

As to `C#CCN(C)CCCOc1ccc(Cl)cc1Cl`, the Potency result in assay [2] was “inactive”. Further, the call in assay [3] was inactive.

Turning to `CCN1CCc2nc(N)oc2CC1`, the Potency result in assay [2] is “inactive”. Moreover, the compound was called inactive in assay [3].

Take `C(=C\c1ccccc1)/CN1CCN(C(c2ccccc2)c2ccccc2)CC1`: the Potency result in assay [2] was “inactive”. In assay [3], the result was inactive.

For the compound `CCC(=O)c1ccc2c(c1)N(CCCN(C)C)c1ccccc1S2`, the Potency in assay [1] is 1.41 µM (active). In addition, the Potency entry in assay [2] is “inactive”. Besides, the outcome in assay [3] was inactive.

As to `c1cnc(N2CCN(Cc3ccc4c(c3)OCO4)CC2)nc1`, the Potency result in assay [2] is “inactive”. The outcome in assay [3] was inactive.

`C[N+](C)(C)CCOC(=O)CCC(=O)OCC[N+](C)(C)C`: in assay [2], the Potency entry is “inactive”.

Take `CCOC(=O)c1cnc2c(cnn2CC)c1NN=C(C)C`: the Potency result in assay [2] was “inactive”. Further, in assay [3], the call was inactive.

Take `CCc1c(C)[nH]c2c1C(=O)C(CN1CCOCC1)CC2` (configuration not stated): the Potency entry in assay [1] and in assay [2] was “inactive” in each case. For the same compound, the call in assay [3] was inactive.

`O=C(CCCN1CCC(O)(c2cccc(C(F)(F)F)c2)CC1)c1ccc(F)cc1`: in assay [3], the result was inactive.

For the compound `CC1=C(C)C(=O)C(CCCCC#CCCCC#CCO)=C(C)C1=O`, the Potency result in assay [2] is “inactive”. Moreover, the outcome in assay [3] was inactive.

With `NCCCNCCSP(=O)(O)O`, the Potency result in assay [2] is “inactive”.
